Assay results taken from the supplement of paper PMC7411054.
Structures can show the parent of a compound that is named as a salt.

Key:
Experiment in all cases: lowest phenotypically active concentration; higher = less potent
Conditions in all cases: treatment time: 24 h
HepG2-ACTB-RAB5A = system: HepG2-ACTB-RAB5A
How it was run: (§1)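 Fifteen gene-edited A549, HepG2 and WPMY1 reporter lines (BFP segmentation plus GFP and RFP/FusionRed markers) were treated at 0.3, 1, 3 or 9 µM for 24 h, four wells each, then imaged live. Live-cell features per well were normalised to DMSO control wells. Deviation required ≥3 of 4 wells beyond the 95th percentile of DMSO Euclidean distances, and reproducibility required median replicate Pearson correlation above the 95th percentile of non-replicates. Phenotypic activity needed both criteria.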

HepG2-CANX-COX4 = system: HepG2-CANX-COX4
How it was run: as §1

HepG2-GM130-SQSTM1 = system: HepG2-GM130-SQSTM1
How it was run: as §1

HepG2-TP53BP1-CLTA = system: HepG2-TP53BP1-CLTA
How it was run: as §1

HepG2-TUBA1B-RELA = system: HepG2-TUBA1B-RELA
How it was run: as §1

WPMY1-ACTB-RAB5A = system: WPMY1-ACTB-RAB5A
How it was run: as §1

WPMY1-CANX-COX4 = system: WPMY1-CANX-COX4
How it was run: as §1

WPMY1-GM130-SQSTM1 = system: WPMY1-GM130-SQSTM1
How it was run: as §1

WPMY1-TP53BP1-CLTA = system: WPMY1-TP53BP1-CLTA
How it was run: as §1

WPMY1-TUBA1B-RELA = system: WPMY1-TUBA1B-RELA
How it was run: as §1

Measured: lowest phenotypically active concentration

CC1=C(C(=O)Nc2cc3cn[nH]c3cc2F)C(c2ccc(C(F)(F)F)cc2)CC(=O)N1 (stereo not given)
3 µM: WPMY1-TP53BP1-CLTA
≤ 0.3 µM: all other assays above

CC(=O)O[C@H]1C(=O)[C@@]2(C)[C@H]([C@H](OC(=O)c3ccccc3)[C@]3(O)C[C@H](OC(=O)[C@H](O)[C@@H](NC(=O)c4ccccc4)c4ccccc4)C(C)=C1C3(C)C)[C@]1(OC(C)=O)CO[C@@H]1C[C@@H]2O [paclitaxel]
9 µM: WPMY1-CANX-COX4
≤ 0.3 µM: all other assays above

O=C(NCCCNc1nc(Nc2cccc(NC(=O)N3CCCC3)c2)ncc1I)c1cccs1
≤ 0.3 µM: HepG2-TUBA1B-RELA
1 µM: HepG2-CANX-COX4 | HepG2-TP53BP1-CLTA
3 µM: all other assays above

CON(C)C(=O)N1N=C(c2cc(F)ccc2F)S[C@@]1(CCCN)c1ccccc1 [ARRY 520 trifluoroacetate]
≤ 0.3 µM: all assays above

COc1ccc(C[C@H](N)C(=O)N[C@H]2[C@@H](O)[C@H](n3cnc4c(N(C)C)ncnc43)O[C@@H]2CO)cc1 [Puromycin dihydrochloride]
1 µM: WPMY1-CANX-COX4 | WPMY1-TP53BP1-CLTA | WPMY1-TUBA1B-RELA
≤ 0.3 µM: all other assays above

CC(=O)Nc1ccc(C(=O)Nc2ccccc2N)cc1
9 µM: WPMY1-TUBA1B-RELA
1 µM: HepG2-CANX-COX4 | HepG2-GM130-SQSTM1 | HepG2-TP53BP1-CLTA
3 µM: all other assays above

CC(C)c1cc(-c2n[nH]c(=O)n2-c2ccc3c(ccn3C)c2)c(O)cc1O [ganetespib]
≤ 0.3 µM: all assays above

CCC1=C[C@@H]2CN(C1)Cc1c([nH]c3ccccc13)[C@@](C(=O)OC)(c1cc3c(cc1OC)N(C)[C@H]1[C@@](O)(C(=O)OC)[C@H](OC(C)=O)[C@]4(CC)C=CCN5CC[C@]31[C@@H]54)C2 [vinorelbine]
≤ 0.3 µM: all assays above

Cc1c(NC(=O)OC[C@@H]2COCCN2)cn2ncnc(Nc3ccc4c(cnn4Cc4cccc(F)c4)c3)c12
9 µM: HepG2-CANX-COX4 | WPMY1-GM130-SQSTM1 | WPMY1-TP53BP1-CLTA
1 µM: HepG2-GM130-SQSTM1 | HepG2-TUBA1B-RELA
3 µM: all other assays above

CN1CCN(c2ccc(OC(F)(F)F)c(Nc3ncc4c(n3)-c3c(c(C(N)=O)nn3CCO)CC4)c2)CC1
1 µM: WPMY1-CANX-COX4 | WPMY1-GM130-SQSTM1
≤ 0.3 µM: all other assays above

O=C1Cc2c([nH]c3ccc(Br)cc23)-c2ccccc2N1 [Kenpaullone]
3 µM: HepG2-ACTB-RAB5A | HepG2-GM130-SQSTM1 | HepG2-TP53BP1-CLTA | WPMY1-TUBA1B-RELA
1 µM: all other assays above

C[C@@H]1COCCN1c1cc(C2(S(C)(=O)=O)CC2)nc(-c2cccc3[nH]ccc23)n1
≤ 0.3 µM: HepG2-ACTB-RAB5A | WPMY1-ACTB-RAB5A | WPMY1-CANX-COX4
3 µM: WPMY1-TUBA1B-RELA
1 µM: all other assays above

CN1CCC(=C2c3ccccc3CC(=O)c3sccc32)CC1 [ketotifen]
3 µM: HepG2-TUBA1B-RELA
9 µM: all other assays above

COc1cc(N2CCOCC2)ccc1Nc1ncc(Cl)c(Nc2ccccc2NS(C)(=O)=O)n1
9 µM: WPMY1-ACTB-RAB5A | WPMY1-CANX-COX4 | WPMY1-GM130-SQSTM1 | WPMY1-TP53BP1-CLTA
3 µM: all other assays above

COc1cccc(-c2cc(F)ccc2[C@H]2Cc3nc(N)nc(C)c3C(=O)N2)n1
≤ 0.3 µM: all assays above

COCc1c(C(C)C)nc(C(C)C)c(/C=C/[C@@H](O)C[C@@H](O)CC(=O)O)c1-c1ccc(F)cc1 [cerivastatin]
≤ 0.3 µM: all assays above

Cc1cc(Nc2cc(C)c(C#N)c(NC(C)CCCC(C)(C)O)n2)n[nH]1 (stereo not given) [TC-A 2317 hydrochloride]
≤ 0.3 µM: HepG2-GM130-SQSTM1 | HepG2-TP53BP1-CLTA | HepG2-TUBA1B-RELA | WPMY1-TP53BP1-CLTA
1 µM: all other assays above

CC(C)(C)Nc1nc(Nc2ccc(C(N)=O)cc2)cc(N)c1C#N
9 µM: WPMY1-CANX-COX4 | WPMY1-TUBA1B-RELA
3 µM: all other assays above
